# Active and inactive are the calls of the source.
# Tests used:
# [1] = system: Plasmodium falciparum Sir2 (PF13_0152, Sir2A); test: pfSir2 binders on small-molecule microarrays, primary screen, biochemical, small-molecule microarray, 635 nm fluorescence (AID 1098); conditions: small-molecule microarray binding, fluorescence 635 nm; higher = more signal;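 note: score merges spot fluorescence intensity with its signal-to-noise ratio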
# [2] = small-molecule microarray binders of probe aDKK1, primary screen, biochemical, biotinylated probe, 635/667 nm fluorescence (AID 1099); conditions: higher = more signal;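 note: score merges 667nm spot fluorescence with signal to noise across triplicate slides; reference of the scale not given here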
# [3] = small-molecule microarray binders of probe aCHRDL2, primary screen, biochemical, biotinylated probe, 635/667 nm fluorescence (AID 1100); conditions: higher = more signal
# [4] = splicing luciferase reporter signal modulators, primary screen, spliceosome inhibition project, cell-based, HEK293, splice +/- reporter (AID 1101); conditions: luminescence, 24 h, higher = more signal, called active from +8 up or from −8 down;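 note: HEK293 cells carrying a splicing-competent luciferase reporter gene; test concentration not given here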
# [5] = target: Fibroblast growth factor 10 (Homo sapiens) (UniProt O15520); test: FGF10 binders on small-molecule microarrays, primary screen, biochemical, small-molecule microarray, 635 nm fluorescence (AID 1102); conditions: FGF10 binding, fluorescence 635 nm, higher = more signal
# Fibroblast growth factor 10 (Homo sapiens), sequence (O15520 whole entry, looked up): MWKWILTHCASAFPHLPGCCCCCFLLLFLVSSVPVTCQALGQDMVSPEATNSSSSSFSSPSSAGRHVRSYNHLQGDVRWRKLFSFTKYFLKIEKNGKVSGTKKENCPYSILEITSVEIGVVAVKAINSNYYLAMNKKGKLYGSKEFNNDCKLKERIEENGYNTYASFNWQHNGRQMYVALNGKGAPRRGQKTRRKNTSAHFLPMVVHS
# [6] = system: glycogen synthase kinase-3 (GSK3A per assay name; protocol says GSK3B); test: GSK3 binders on small-molecule microarrays, primary screen, biochemical, small-molecule microarray, 635 nm fluorescence, GSK3A (AID 1103); conditions: small-molecule microarray binding, fluorescence 635 nm; higher = more signal; note: the record names both GSK3A and GSK3B
# [7] = target: Epidermal growth factor receptor (Homo sapiens) (UniProt P00533); test: EGFR binders on small-molecule microarrays, primary screen, biochemical, small-molecule microarray, 635 nm fluorescence (AID 1104); conditions: EGFR binding, higher = more signal;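 note: score merges 667 nm emission intensity with spot signal to noise over triplicate slides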
# Epidermal growth factor receptor (Homo sapiens), sequence (P00533 whole entry, looked up): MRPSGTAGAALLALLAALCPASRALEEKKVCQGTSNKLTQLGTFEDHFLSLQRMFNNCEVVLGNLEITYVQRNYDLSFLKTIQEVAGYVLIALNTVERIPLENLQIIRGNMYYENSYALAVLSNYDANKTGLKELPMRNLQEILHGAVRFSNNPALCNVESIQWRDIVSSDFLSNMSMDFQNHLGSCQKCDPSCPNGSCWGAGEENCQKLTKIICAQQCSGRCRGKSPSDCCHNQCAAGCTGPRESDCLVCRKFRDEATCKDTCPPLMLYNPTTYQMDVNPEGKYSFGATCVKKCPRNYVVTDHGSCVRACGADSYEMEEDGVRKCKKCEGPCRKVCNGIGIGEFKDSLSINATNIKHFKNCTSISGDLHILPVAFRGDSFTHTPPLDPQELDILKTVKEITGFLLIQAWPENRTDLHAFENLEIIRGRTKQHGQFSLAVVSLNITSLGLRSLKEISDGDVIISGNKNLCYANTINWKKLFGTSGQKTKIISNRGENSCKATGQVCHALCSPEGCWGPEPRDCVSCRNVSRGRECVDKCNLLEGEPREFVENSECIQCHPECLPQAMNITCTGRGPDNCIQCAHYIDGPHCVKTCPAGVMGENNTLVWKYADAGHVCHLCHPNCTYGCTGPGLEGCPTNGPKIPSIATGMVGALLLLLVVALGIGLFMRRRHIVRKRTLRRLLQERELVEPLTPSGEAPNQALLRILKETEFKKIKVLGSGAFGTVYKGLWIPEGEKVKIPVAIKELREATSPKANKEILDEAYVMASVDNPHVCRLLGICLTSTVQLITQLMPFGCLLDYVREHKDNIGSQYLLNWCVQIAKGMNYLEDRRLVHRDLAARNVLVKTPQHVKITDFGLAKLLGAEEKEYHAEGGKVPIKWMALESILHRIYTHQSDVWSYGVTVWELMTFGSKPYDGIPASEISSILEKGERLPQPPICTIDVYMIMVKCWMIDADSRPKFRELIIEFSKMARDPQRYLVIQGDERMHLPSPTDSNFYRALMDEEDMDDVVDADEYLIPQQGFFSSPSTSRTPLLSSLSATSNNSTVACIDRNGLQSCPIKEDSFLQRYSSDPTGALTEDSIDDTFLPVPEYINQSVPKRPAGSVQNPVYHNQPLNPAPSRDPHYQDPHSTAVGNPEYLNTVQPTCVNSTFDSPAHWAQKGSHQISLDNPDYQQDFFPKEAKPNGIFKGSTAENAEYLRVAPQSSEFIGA
# [8] = target: Follistatin-related protein 3 (Homo sapiens) (UniProt O95633); test: FSTL3 binders on small-molecule microarrays, primary screen, biochemical, small-molecule microarray, 635 nm fluorescence (AID 1105); conditions: FSTL3 binding, higher = more signal;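 note: score merges emission near 667 nm and signal to noise per printed spot across three slides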
# Follistatin-related protein 3 (Homo sapiens), sequence (O95633 whole entry, looked up): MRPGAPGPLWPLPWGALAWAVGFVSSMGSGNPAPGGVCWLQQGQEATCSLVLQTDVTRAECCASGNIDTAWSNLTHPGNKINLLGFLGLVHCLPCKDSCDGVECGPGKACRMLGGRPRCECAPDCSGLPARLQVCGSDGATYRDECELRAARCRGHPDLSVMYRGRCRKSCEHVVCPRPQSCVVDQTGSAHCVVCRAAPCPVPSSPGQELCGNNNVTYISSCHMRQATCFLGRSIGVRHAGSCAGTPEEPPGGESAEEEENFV
# [9] = target: Dickkopf-related protein 1 (Homo sapiens) (UniProt O94907); test: DKK1 binders on small-molecule microarrays, primary screen, biochemical, small-molecule microarray, 635 nm fluorescence scan (AID 1106); conditions: DKK1 binding, higher = more signal;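 note: score merges emission near 667 nm with signal to noise over three replicate slides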
# Dickkopf-related protein 1 (Homo sapiens), sequence (O94907 whole entry, looked up): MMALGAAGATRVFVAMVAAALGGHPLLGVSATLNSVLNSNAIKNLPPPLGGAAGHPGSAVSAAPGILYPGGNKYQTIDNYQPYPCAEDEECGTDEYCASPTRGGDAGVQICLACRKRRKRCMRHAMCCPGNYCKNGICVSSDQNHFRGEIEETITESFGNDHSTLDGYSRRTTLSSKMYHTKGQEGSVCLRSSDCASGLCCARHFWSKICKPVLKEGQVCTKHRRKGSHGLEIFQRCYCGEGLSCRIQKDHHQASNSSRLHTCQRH
# [10] = system: Inhibin beta A chain (activin A); test: INHBA (activin A) binders on microarrays, primary screen, biochemical, small-molecule microarray, 635 nm fluorescence scan (AID 1107); conditions: small-molecule microarray binding, higher = more signal;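 note: mouse activin A protein probed at 4.33 µg/mL on printed slides; score merges bound-protein fluorescence near 667 nm with spot signal-to-noise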
smiles,measurement,setting,value
C[C@]1(C(=O)NCC(F)(F)F)c2ccccc2C(=O)N(Cc2cc(C(F)(F)F)cc(C(F)(F)F)c2)[C@H]1c1ccc(CO)cc1,composite z-score,[1],0.786
same,composite z-score,[2],0.338
same,composite z-score,[3],0.543
same,z-score,[4],0.272 (inactive)
same,composite z-score,[5],-0.2
same,composite z-score,[6],-0.447
same,composite z-score,[7],-0.654
same,composite z-score,[8],-0.695
same,composite z-score,[9],-0.399
same,composite z-score,[10],-0.497
CC(C)C[C@@H]1NC(=O)[C@@H]2C[C@H](C(=O)NCCCCCCNC(=O)CS)[C@H](c3ccc(O)cc3)N2C1=O,composite z-score,[1],1.57
same,composite z-score,[2],-0.0965
same,composite z-score,[3],0.254
same,z-score,[4],-1.1 (inactive)
same,composite z-score,[5],1.45
same,composite z-score,[6],1.26
same,composite z-score,[7],0.672
same,composite z-score,[8],1.47
same,composite z-score,[9],1.27
same,composite z-score,[10],-0.0334
OCCCc1cc[n+](Cc2cc3c(cc2Br)OCO3)cc1,composite z-score,[1],-0.837
same,composite z-score,[2],-0.0013
same,composite z-score,[3],0.706
same,z-score,[4],0.341 (inactive)
same,composite z-score,[5],-0.741
same,composite z-score,[6],-1.84
same,composite z-score,[7],-1.15
same,composite z-score,[8],-0.725
same,composite z-score,[9],-0.625
same,composite z-score,[10],0.783
C=CC[C@]1(C(=O)NCC(O)CO)N=C(c2ccc(OCCCO)cc2)O[C@H]1c1ccccc1CN=[N+]=[N-] (stereo not given in full),composite z-score,[1],-0.285
same,composite z-score,[2],0.783
same,composite z-score,[3],1.18
same,z-score,[4],0.704 (inactive)
same,composite z-score,[5],0.722
same,composite z-score,[6],0.7
same,composite z-score,[7],-2.08
same,composite z-score,[8],-1.17
same,composite z-score,[9],-0.471
same,composite z-score,[10],0.274
C=CC[C@H](OC(=O)Nc1ccc(SC)cc1)c1ccc(O)c(F)c1,composite z-score,[1],0.983
same,composite z-score,[2],-0.172
same,composite z-score,[3],0.277
same,z-score,[4],-0.354 (inactive)
same,composite z-score,[5],-0.918
same,composite z-score,[6],-0.786
same,composite z-score,[7],-0.392
same,composite z-score,[8],-0.88
same,composite z-score,[9],-1.17
same,composite z-score,[10],0.536
COc1ccc([Si](C)(C)[C@H]2[C@H](CC(=O)N3CCC[C@H]3CO)O[C@@]3(C(=O)N(C)c4ccccc43)[C@@H]2C)cc1,composite z-score,[1],0.364
same,composite z-score,[2],0.214
same,composite z-score,[3],-0.159
same,z-score,[4],0.361 (inactive)
same,composite z-score,[5],0.105
same,composite z-score,[6],-0.102
same,composite z-score,[7],0.335
same,composite z-score,[8],0.705
same,composite z-score,[9],0.588
same,composite z-score,[10],1.48
Cc1cccc([C@H]2C[C@H]3C(Br)=C[C@@]2(CO)C(=O)[C@]32CO2)c1,composite z-score,[1],0.259
same,composite z-score,[2],0.0578
same,composite z-score,[3],0.382
same,z-score,[4],-0.34 (inactive)
same,composite z-score,[5],1.01
same,composite z-score,[6],0.0353
same,composite z-score,[7],-0.0766
same,composite z-score,[8],0.159
same,composite z-score,[9],-0.166
same,composite z-score,[10],0.55
COc1cc2c(cc1O)C(C)N(Cc1sc3ccccc3c1Cl)CC2 (stereo not given),composite z-score,[1],-0.0748
same,composite z-score,[2],0.247
same,composite z-score,[3],0.868
same,z-score,[4],-0.283 (inactive)
same,composite z-score,[5],-1.16
same,composite z-score,[6],-0.306
same,composite z-score,[7],-1.27
same,composite z-score,[8],-0.348
same,composite z-score,[9],-1.56
same,composite z-score,[10],-0.0182
[N-]=[N+]=Nc1ccccc1C[C@@]1(C(=O)NCc2ccccc2)N=C(c2ccc(OCCCO)cc2)O[C@@H]1c1ccccc1,composite z-score,[1],1.22
same,composite z-score,[2],0.95
same,composite z-score,[3],1.03
same,z-score,[4],-0.0448 (inactive)
same,composite z-score,[5],1.14
same,composite z-score,[6],1.29
same,composite z-score,[7],0.165
same,composite z-score,[8],1.06
same,composite z-score,[9],0.313
same,composite z-score,[10],0.838
O=C(N1CCOCC1)[C@]1(CCS(=O)(=O)c2ccccc2)N=C(c2ccc(OCCCO)cc2)O[C@@H]1c1ccccc1,composite z-score,[1],1.5
same,composite z-score,[2],1.18
same,composite z-score,[3],1.37
same,z-score,[4],-1.04 (inactive)
same,composite z-score,[5],0.59
same,composite z-score,[6],0.7
same,composite z-score,[7],-0.113
same,composite z-score,[8],0.488
same,composite z-score,[9],-0.753
same,composite z-score,[10],0.599
C=CCNC(=O)[C@@H]1[C@H]2C(=O)O[C@H](c3ccccc3)[C@H](c3ccccc3)N2[C@H](c2ccc(O)cc2)[C@@]12C(=O)Nc1ccc(C#CC3=CCCCC3)cc12,composite z-score,[1],1.6
same,composite z-score,[2],0.582
same,composite z-score,[3],-0.228
same,z-score,[4],-0.258 (inactive)
same,composite z-score,[5],1.24
same,composite z-score,[6],0.887
same,composite z-score,[7],0.494
same,composite z-score,[8],0.79
same,composite z-score,[9],0.626
same,composite z-score,[10],0.406
COc1cc(Cc2cc3c(c(-c4ccccc4)n2)[Si](C(C)C)(C(C)C)OC3)cc(OC)c1OC,composite z-score,[1],-0.201
same,composite z-score,[2],-0.113
same,composite z-score,[3],0.105
same,z-score,[4],-0.877 (inactive)
same,composite z-score,[5],0.607
same,composite z-score,[6],-0.0611
same,composite z-score,[7],0.1
same,composite z-score,[8],0.0088
same,composite z-score,[9],0.17
same,composite z-score,[10],1.23
CCCCC(=C=CC[C@H](O)c1cccc(OCCO)c1)C[C@H](O)c1cc(Cl)cc(Cl)c1O,composite z-score,[1],1.28
same,composite z-score,[2],-0.152
same,composite z-score,[3],-0.214
same,z-score,[4],-0.109 (inactive)
same,composite z-score,[5],1.27
same,composite z-score,[6],0.25
same,composite z-score,[7],-0.443
same,composite z-score,[8],0.544
same,composite z-score,[9],0.0244
same,composite z-score,[10],0.295
COCCOC(=O)N1C(=O)[C@@]2(c3cc(C#CCCO)ccc31)[C@H](C(=O)N1CCN(c3ncccn3)CC1)[C@H]1C(=O)O[C@H](c3ccccc3)[C@H](c3ccccc3)N1[C@@H]2c1ccc(OCCO)cc1,composite z-score,[1],1.24
same,composite z-score,[2],-0.019
same,composite z-score,[3],0.349
same,z-score,[4],-1.1 (inactive)
same,composite z-score,[5],1.22
same,composite z-score,[6],0.823
same,composite z-score,[7],0.592
same,composite z-score,[8],1.38
same,composite z-score,[9],0.514
same,composite z-score,[10],0.356

# From PubChem BioAssay
